For assay [1], the target named is Albumin (Bos taurus) (UniProt P02769). Briefly: compounds binding labelled BSA control protein – biochemical, small-molecule microarray, Alexa647 label, 635/667 nm fluorescence, artefact control for SMM control protein annotation, profiling panel (AID 1118).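 Further: score merges 667 nm emission intensity and signal-to-noise per printed compound spot.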 As to conditions: BSA-A647 binding, fluorescence 635 nm, higher = more signal.
A short description of assay [2]: probe aXIP binding to arrayed compounds – biochemical, NeuroSMM set, 635/667 nm fluorescence, primary screen (AID 1119).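 Further: probe is the protein aXip251-270 applied at 1 µg/mL to compound-printed slides; binding of probe to printed compounds measured as 667 nm fluorescence plus signal to noise.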 The note with it: small-molecule microarray, higher = more signal, called active from +8 up or from −8 down.
Assay [3] is described as follows: probe aNOTCH3 binding on compound microarray – biochemical, small-molecule microarray, 635/667 nm fluorescence, primary screen (AID 1120).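 Further: probe is a biotin-tagged antibody raised against NOTCH3 rather than NOTCH3 protein; score merges spot fluorescence near 667 nm with spot signal to noise.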 The note with it: higher = more signal.
A short description of assay [4]: probe aNOTCH2 binding on compound microarray – biochemical, small-molecule microarray, 635/667 nm fluorescence, primary screen (AID 1121).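 Further: score merges feature fluorescence read at 667 nm with its signal to noise.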 As to conditions: higher = more signal.
Assay [5] has as its target Carbonic anhydrase 2 (Homo sapiens) (UniProt P00918). Nature of the assay: compounds binding carbonic anhydrase 2 – biochemical, small-molecule microarray, Alexa647-labelled CAII, profiling panel (AID 1122). The note with it: CAII-A647 binding fluorescence, higher = more signal.
Assay [6] in a line: COS7 lysate on small-molecule microarray, probe aHis, 635 nm (AID 1123).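 Further: z-score combines 667nm fluorescence intensity with signal-to-noise per printed compound spot.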 As to conditions: COS7 cell lysate, fluorescence, higher = more signal.
Assay [7] can be described thus: probe aLAP1 signal on lysate-treated microarray – cell lysate, small-molecule microarray, COS7 lysate, primary screen (AID 1124).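 Further: lysate comes from COS7 cells expressing LAP1 and is applied at 0.3 µg/mL; score merges spot fluorescence near 667 nm with signal-to-noise over triplicate slides.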 As to conditions: probe aLAP1, fluorescence, higher = more signal.
In assay [8] the test system is Sam68 (KHDRBS1). Briefly: compounds binding KHDRBS1 protein – biochemical, small-molecule microarray, 635 nm fluorescence, primary screen (AID 1125).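 Further: score merges 667 nm channel intensity with signal to noise over triplicate slides.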 The note with it: higher = more signal.
The subject of assay [9] is Chordin-like protein 2 (CHRDL2). Nature of the assay: compounds binding chordin-like 2 – biochemical, small-molecule microarray, 635 nm fluorescence, primary screen (AID 1126).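 Further: printed compound slides probed with Chrdl2 protein at 4 µg/mL for 1 h at 4 C; score merges 667 nm emission intensity with signal to noise over three replicate slides.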 As to conditions: fluorescence 635 nm, higher = more signal.
The target of assay [10] is Concanavalin-A (Canavalia ensiformis) (UniProt P02866). Briefly: compounds binding concanavalin A lectin – biochemical, small-molecule microarray, Alexa647 label, 635 nm, artefact control for SMM control protein annotation, primary screen (AID 1127).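 Further: z combines 667 nm emission intensity with signal-to-noise across three replicate slides.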 As to conditions: ConA-A647 binding fluorescence, higher = more signal.
A short description of assay [11]: compounds binding Alexa647 anti-His antibody – biochemical, small-molecule microarray, 635 nm fluorescence, artefact control for SMM control protein annotation, primary screen (AID 1128).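 Further: score merges feature fluorescence with signal-to-noise for each printed compound spot.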 The note with it: higher = more signal.
In assay [12] the test system is Human papillomavirus type 1a E7 protein (residues 1-88). Briefly: HPV1a E7 small-molecule binders, primary screen, biochemical, small-molecule microarray, residues 1-88, 635 nm (AID 1129). As to conditions: small-molecule microarray binding, fluorescence 635 nm; higher = more signal.
Assay [13] has as its target Focal adhesion kinase 1 (Homo sapiens) (UniProt Q05397). Nature of the assay: PTK2 protein binding on printed compound slides – biochemical, small-molecule microarray, 635/667 nm fluorescence, BSA, DTT, primary screen (AID 1130).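 Further: composite of spot emission at 667 nm and signal to noise over triplicate slides.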 As to conditions: 635 nm fluorescence, higher = more signal.
Assay [14] relates to Fibrinogen (Alexa647-labelled). Briefly: Alexa647-fibrinogen binding to printed small molecules – biochemical, small-molecule microarray, 635/667 nm fluorescence, artefact control for SMM control-protein annotation, profiling panel (AID 1131).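 Further: z-score merges 667 nm fluorescence with per-spot signal-to-noise over triplicate slides.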 The note with it: fibrinogen-A647 binding fluorescence, higher = more signal.
For assay [15], the target named is Follistatin (Homo sapiens) (UniProt P19883). Nature of the assay: FST protein binding to printed compounds – biochemical, small-molecule microarray, 635/667 nm fluorescence, primary screen (AID 1132). The note with it: 635 nm fluorescence, higher = more signal.
Assay [16] deals with Fibroblast growth factor 2 (Homo sapiens) (UniProt P09038). Nature of the assay: basic fibroblast growth factor binding to printed compounds – biochemical, small-molecule microarray, 635/667 nm fluorescence, primary screen (AID 1133). As to conditions: FGF2, fluorescence 635/667, higher = more signal.
Assay [17] is described as follows: JC-1 mitochondrial potential readout, lung cancer cells – cell-based, A549, JC-1 fluorescence, basal, 24 h, 100 nL, profiling panel (AID 1138).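 Further: A549 lung adenocarcinoma cells under basal conditions with no added stimulus; test concentration not given here.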 As to conditions: higher = more signal.
Assay [18] relates to Lefty1. Nature of the assay: Lefty1 protein binding to printed compounds – biochemical, small-molecule microarray, 635/667 nm fluorescence, primary screen (AID 1139). The note with it: fluorescence 635/667, higher = more signal.
The subject of assay [19] is wheat germ agglutinin (Triticum aestivum), Alexa647-labelled. Briefly: Alexa647-WGA lectin binding to printed small molecules – biochemical, small-molecule microarray, 635/667 nm fluorescence, artefact control for SMM control-protein annotation, profiling panel (AID 1140).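 Further: score merges 667 nm feature emission with signal to noise over triplicate slides.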 The note with it: WGA-A647 binding, 635 nm fluorescence, higher = more signal.
For assay [20], the target named is Luciferin 4-monooxygenase (Photinus pyralis) (UniProt P08659). Nature of the assay: inhibition of purified Photinus pyralis luciferase – biochemical, luminescence, purified enzyme, 2006 set, primary screen (AID 1141).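 Further: cell-free assay with purified firefly luciferase at 100 ng per well in PBS; test concentration not given here.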 As to conditions: purified firefly luciferase, SteadyGlo luminescence, 30 min; higher = more signal, called active from +8 up or from −8 down.

Calls of active or inactive are those of the source.

Sequence of Follistatin (Homo sapiens) (P19883 whole entry, looked up): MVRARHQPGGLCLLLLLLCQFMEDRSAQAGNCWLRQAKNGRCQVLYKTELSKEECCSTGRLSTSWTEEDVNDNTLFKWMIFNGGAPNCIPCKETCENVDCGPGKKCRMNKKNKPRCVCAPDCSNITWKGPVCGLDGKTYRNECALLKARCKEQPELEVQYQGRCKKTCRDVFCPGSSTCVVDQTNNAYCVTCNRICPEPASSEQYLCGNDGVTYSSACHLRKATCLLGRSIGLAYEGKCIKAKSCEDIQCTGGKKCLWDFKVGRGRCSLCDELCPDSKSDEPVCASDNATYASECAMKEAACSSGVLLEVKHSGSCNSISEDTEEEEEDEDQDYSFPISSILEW
Sequence of Fibroblast growth factor 2 (Homo sapiens) (P09038 whole entry, looked up): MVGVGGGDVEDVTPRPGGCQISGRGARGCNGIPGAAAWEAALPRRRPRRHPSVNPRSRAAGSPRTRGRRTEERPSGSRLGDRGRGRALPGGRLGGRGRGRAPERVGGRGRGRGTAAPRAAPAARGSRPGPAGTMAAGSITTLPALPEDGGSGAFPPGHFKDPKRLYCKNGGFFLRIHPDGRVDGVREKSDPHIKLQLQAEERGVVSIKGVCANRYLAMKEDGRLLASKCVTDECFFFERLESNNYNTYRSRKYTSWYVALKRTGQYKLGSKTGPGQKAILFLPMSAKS
Sequence of Concanavalin-A (Canavalia ensiformis) (P02866 whole entry, looked up): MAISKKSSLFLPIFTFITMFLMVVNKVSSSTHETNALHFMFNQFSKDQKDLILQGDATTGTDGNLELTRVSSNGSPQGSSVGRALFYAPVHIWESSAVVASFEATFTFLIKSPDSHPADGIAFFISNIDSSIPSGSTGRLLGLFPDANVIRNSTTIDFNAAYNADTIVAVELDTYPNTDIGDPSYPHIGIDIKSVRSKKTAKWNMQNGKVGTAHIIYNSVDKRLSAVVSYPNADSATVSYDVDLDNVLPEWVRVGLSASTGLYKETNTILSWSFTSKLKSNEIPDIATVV
Sequence of Luciferin 4-monooxygenase (Photinus pyralis) (P08659 whole entry, looked up): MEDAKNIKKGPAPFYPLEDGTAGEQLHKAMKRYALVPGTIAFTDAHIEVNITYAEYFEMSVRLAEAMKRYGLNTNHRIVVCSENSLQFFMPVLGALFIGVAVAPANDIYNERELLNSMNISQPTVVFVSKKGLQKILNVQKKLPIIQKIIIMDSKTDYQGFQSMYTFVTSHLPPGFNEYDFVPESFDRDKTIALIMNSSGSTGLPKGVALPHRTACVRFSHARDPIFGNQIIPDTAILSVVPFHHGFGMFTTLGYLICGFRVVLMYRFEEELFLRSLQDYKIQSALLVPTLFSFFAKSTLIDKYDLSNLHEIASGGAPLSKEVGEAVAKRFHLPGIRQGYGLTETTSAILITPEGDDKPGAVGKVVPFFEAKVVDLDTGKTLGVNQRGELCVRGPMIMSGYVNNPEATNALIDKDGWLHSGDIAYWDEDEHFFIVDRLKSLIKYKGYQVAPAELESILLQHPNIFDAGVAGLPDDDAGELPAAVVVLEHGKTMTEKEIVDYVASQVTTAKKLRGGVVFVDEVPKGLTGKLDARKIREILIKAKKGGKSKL
Sequence of Albumin (Bos taurus) (P02769 whole entry, looked up): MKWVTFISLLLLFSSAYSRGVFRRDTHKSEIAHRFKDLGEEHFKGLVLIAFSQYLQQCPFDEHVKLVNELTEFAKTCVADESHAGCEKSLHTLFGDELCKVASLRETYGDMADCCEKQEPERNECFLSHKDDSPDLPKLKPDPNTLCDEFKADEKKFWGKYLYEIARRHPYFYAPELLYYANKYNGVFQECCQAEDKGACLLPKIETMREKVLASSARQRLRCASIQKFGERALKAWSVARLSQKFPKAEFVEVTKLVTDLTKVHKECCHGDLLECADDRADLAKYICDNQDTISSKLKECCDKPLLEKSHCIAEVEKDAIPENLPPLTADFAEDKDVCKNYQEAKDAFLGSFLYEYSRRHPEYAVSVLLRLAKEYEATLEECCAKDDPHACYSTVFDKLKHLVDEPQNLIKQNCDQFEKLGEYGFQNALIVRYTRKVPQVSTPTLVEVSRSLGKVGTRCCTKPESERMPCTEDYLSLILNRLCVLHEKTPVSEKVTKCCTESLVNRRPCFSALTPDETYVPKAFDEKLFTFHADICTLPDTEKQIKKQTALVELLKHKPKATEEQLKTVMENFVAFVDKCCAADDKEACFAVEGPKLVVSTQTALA
Sequence of Focal adhesion kinase 1 (Homo sapiens) (Q05397 whole entry, looked up): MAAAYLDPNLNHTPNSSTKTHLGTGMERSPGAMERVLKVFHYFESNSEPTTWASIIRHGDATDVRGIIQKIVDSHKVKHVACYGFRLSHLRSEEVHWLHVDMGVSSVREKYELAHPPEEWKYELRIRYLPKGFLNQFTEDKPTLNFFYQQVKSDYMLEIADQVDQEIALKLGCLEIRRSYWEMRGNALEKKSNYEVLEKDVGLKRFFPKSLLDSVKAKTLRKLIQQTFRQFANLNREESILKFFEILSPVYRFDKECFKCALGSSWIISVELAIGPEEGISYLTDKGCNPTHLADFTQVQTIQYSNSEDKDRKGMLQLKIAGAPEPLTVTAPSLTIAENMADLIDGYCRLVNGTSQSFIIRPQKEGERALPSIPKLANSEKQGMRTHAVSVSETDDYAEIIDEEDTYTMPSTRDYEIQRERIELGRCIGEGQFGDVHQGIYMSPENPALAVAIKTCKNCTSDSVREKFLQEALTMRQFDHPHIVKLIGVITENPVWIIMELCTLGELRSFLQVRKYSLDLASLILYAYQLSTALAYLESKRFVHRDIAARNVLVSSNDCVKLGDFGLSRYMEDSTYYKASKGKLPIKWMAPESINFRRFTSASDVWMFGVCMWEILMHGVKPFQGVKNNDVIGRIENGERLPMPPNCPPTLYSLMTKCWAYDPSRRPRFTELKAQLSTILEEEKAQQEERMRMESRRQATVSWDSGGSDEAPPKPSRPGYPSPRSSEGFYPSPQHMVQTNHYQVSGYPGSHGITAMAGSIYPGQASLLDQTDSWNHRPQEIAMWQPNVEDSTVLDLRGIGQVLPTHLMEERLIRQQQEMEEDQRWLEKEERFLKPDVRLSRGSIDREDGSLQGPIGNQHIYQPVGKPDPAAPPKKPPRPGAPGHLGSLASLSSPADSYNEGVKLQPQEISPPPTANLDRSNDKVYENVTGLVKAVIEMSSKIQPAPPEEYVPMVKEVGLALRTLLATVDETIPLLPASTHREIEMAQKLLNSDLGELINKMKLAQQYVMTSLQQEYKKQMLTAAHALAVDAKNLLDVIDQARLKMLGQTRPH

As for `CC[C@@H]1C=C(C(=O)O)[C@H](c2ccc(Br)cc2)N1S(=O)(=O)c1ccc(C)cc1`, the composite z-score was 0.66 in assay [1]; 0.167 in [3]; -0.0649 in assay [4]; 0.709 in assay [5]; 2.01 in [6]; 0.98 in assay [7]. In addition, the composite z-score turned out to be 0.93 in [8]; 0.173 in assay [9]; 0.882 in [10]; 0.153 in assay [11]; 1.04 in assay [12]; 0.453 in assay [13]. The composite z-score was 0.886 in assay [14]; 0.076 in assay [15]; -0.0934 in assay [16]; 0.0429 in [18]; 0.554 in assay [19]. Also, the composite Z-score in [2] was 0.142 (inactive). Besides, the figures for the z-score in assay [17] and in [20] were -0.785 and 0.942 (inactive), respectively.

In the case of `CCOC(=O)[C@H]1C/C=C/C[C@H](C(=O)OCC)C(=O)O[C@H]2[C@@H](OC)O[C@H](CO)[C@@H](OC(=O)c3c(OC)cccc3OC)[C@@H]2OC1=O`, the composite z-score in assay [1] is 0.0961; in [3] it was 0.275; in assay [4], -0.108; in [5], 0.512; in [6] it was 1.66; in assay [7], 0.47. Further, the composite z-score in assay [8] was 1.26; in assay [9], 0.83; in assay [10], 0.932; in [11], 0.0181; in assay [12], 1.12; in assay [13], 0.523. In addition, the composite z-score was determined as 0.661 in assay [14]; 0.706 in assay [15]; 0.418 in [16]; 0.639 in assay [18]; 0.0697 in [19]. The composite Z-score in [2] was 0.338 (inactive). Moreover, the z-score in assay [17] is -0.927; in assay [20] it was -0.335 (inactive).

Consider `COCC(=C=CC[C@@H](O)c1cccc(OCCO)c1)C[C@@H](O)c1ccccn1`, for which the composite z-score in [1] is 0.254; in assay [3], 0.0979; in assay [4], -0.14; in [5], 0.744; in [6] it was 0.486; in assay [7], 1.73. In addition, the composite z-score in [8] is 0.338; in assay [9] it was 0.188; in assay [10], 0.218; in [11] it was -0.252; in [12], 0.467; in assay [13], -0.32. The composite z-score is 0.263 in [14]; 0.868 in assay [15]; 0.392 in [16]; 1.24 in assay [18]; 0.0688 in assay [19]. In addition, in [2], the composite Z-score is 0.745 (inactive). Also, the z-score in [17] is 1.53; in assay [20], -1.16 (inactive).

As for `COc1ccc(C(O)C2C=CC3C(=O)N(Cc4ccccc4)C(=O)C3N2n2cnnc2)cc1OCc1ccccc1` (stereo not given), the composite z-score in [1] is 0.799; in assay [3] it was 0.0493; in assay [4], -0.152; in assay [5] it was 0.771; in assay [6], 1.5; in assay [7], -0.276. The composite z-score in assay [8] was 0.953; in [9], -0.34; in assay [10], 0.681; in [11] it was -0.259; in assay [12] it was 0.48; in assay [13], 1.23. The composite z-score was 0.303 in assay [14]; 0.319 in assay [15]; -0.385 in [16]; 0.341 in assay [18]; 0.194 in assay [19]. In addition, the composite Z-score in [2] is -1.19 (inactive). Also, the results for the z-score in assay [17] and in assay [20] were -1.03 and 1.77 (inactive), respectively.

For the molecule `COCCOC(=O)N1C(=O)[C@@]2(c3cc(C#CC4(O)CCCCCC4)ccc31)[C@H](c1ccc(OCCO)cc1)N1[C@H](c3ccccc3)[C@H](c3ccccc3)OC(=O)[C@H]1[C@@H]2C(=O)N1CCN(c2ncccn2)CC1`, the composite z-score in assay [1] is 0.716; in assay [3], 0.0026; in assay [4] it was -0.146; in assay [5] it was 0.497; in assay [6], 1.46; in assay [7], -0.163. Further, the composite z-score in [8] amounted to 1.3; in assay [9], 0.34; in assay [10], 1.13; in assay [11], 1.39; in assay [12], 1.21; in assay [13], 0.333. Moreover, the composite z-score in [14] came out at 0.956; in assay [15] it was 1.03; in assay [16], 0.758; in [18], 0.651; in [19], 0.458. The composite Z-score in [2] is -0.232 (inactive). Besides, the z-score in assay [17] was -1.1; in [20] it was -0.606 (inactive).

Source of the values: PubChem BioAssay.
